Data published in PubChem BioAssay AID1159580 (chemical genetic matrix, 2015).
In all, about 5,500 compounds went through this assay and about 2,000 (36%) were called active. About 18% were inconclusive and are not listed. Cut-off read from the data, not from the text of the source: active = normalized growth mostly below about 0.91 (no sharp cut-off); inconclusive = no clear call, values can overlap the other calls; inactive = mostly above about 0.92. The list shows a part of the results.

Experiment: chemical genetic growth profiling, strain panel (AID 1159580);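 note: tested at 20 µM; growth read once vehicle control cultures reached saturation at 30 °C; 1 = growth at the plate median or of vehicle wells; lower values mean less growth of the strain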
Settings: S. cerevisiae deletion strains, growth OD

Measured: normalized growth

CCOC(=O)C(c1ccccc1)C(Nc1ccc(Cl)c(Cl)c1)c1ccccn1 (configuration not stated)
inactive: locus YAL013W, strain DEP1, hits give low values 1.01 | locus YBR229C, strain ROT2, hits give low values 1.01 | locus YCL061C, strain MRC1, hits give low values 1.02 | locus YDL101C, strain DUN1, hits give low values 1.03 | locus YDR150W, strain NUM1, hits give low values 1.02 | locus YEL061C, strain CIN8, hits give low values 0.996 | locus YGR078C, strain PAC10, hits give low values 1.01 | locus YHR030C, strain SLT2, hits give low values 1.11 | locus YHR087W, strain rtc3, hits give low values 0.986 | locus YJR043C, strain POL32, hits give low values 1.03 | locus YJR075W, strain HOC1, hits give low values 1.03 | locus YKL190W, strain CNB1, hits give low values 1.01 | locus YLR058C, strain SHM2 (second series), hits give low values 1.01 | locus YLR085C, strain ARP6, hits give low values 1.02 | locus YLR262C, strain YPT6, hits give low values 1.15 | locus YML094W, strain GIM5, hits give low values 1.01 | locus YMR219W, strain ESC1, hits give low values 1 | locus YMR263W, strain SAP30, hits give low values 0.985 | locus YNL128W, strain TEP1, hits give low values 1.03 | locus YNL153C, strain GIM3, hits give low values 1.01 | locus YNL298W, strain CLA4 (second series), hits give low values 1.01 | locus YNL322C, strain KRE1, hits give low values 1.01 | locus YNR030W, strain Alg12, hits give low values 1.01 | locus YPL055C, strain LGE1, hits give low values 0.995 | locus YPL241C, strain CIN2, hits give low values 1.01 | locus YPR135W, strain CTF4, hits give low values 1.01
active: locus YLR039C, strain RIC1, hits give low values 1.21 [resistant]
